PubChem BioAssay AID588856 (National Center for Advancing Translational Sciences (NCATS), 2011)
Screen size: about 410,000 compounds; about 3,100 (0.76%) were called active. Calls follow the shape of the dose curve; as a rule, active = well fitted cell-killing curve with a large enough effect; inactive = no such curve, though single readings can be large or run the other way. Many of the other results were omitted from the sample, so actives are more common in it than they were.

test: qHTS for Inhibitors of TGF-b: Cytotox Counterscreen; settings: HepG2 CAGA-GFP viability, ATP luminescence, 18 h; series mostly up to 46.1 µM; activity change, negative = cytotoxicity: at the top concentration
Summary of the method: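 HepG2 CAGA-GFP cells (1000/well, DMEM with 1% FBS) received compound, then TGF-beta at 500 pg/mL final, and were incubated 18 hours at 37 degrees C. Viability was read by CellTiter-Glo luminescence. Media-only wells were set as complete cell-killing and DMSO as no toxicity.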
Potency is read from the fitted curve at half-maximal effect.

Structure (SMILES)	activity change, negative = cytotoxicity	Potency
COc1cc(Cl)ccc1Nc1ncc(C(=O)N2CCN(c3ccccc3OC)CC2)c2ccccc12	-20.1% (inactive)	
CC1CCCCN1S(=O)(=O)c1ccc(F)c(C(=O)Nc2ccccc2C(F)(F)F)c1 (configuration not stated)	-15% (inactive)	
Oc1ccccc1-c1nc(/C=C/c2ccc(F)cc2)no1	-4.32% (inactive)	
Nc1ncc(S(=O)(=O)Nc2ccc(OC(F)(F)F)cc2)cn1	-7.99% (inactive)	
CC(C)CC[n+]1ccn(C2=C([O-])c3ccccc3C(=O)/C2=N\S(=O)(=O)c2ccccc2)c1		5.62 µM (active)
CCOC(=O)C1CCC(CN(Cc2ccc(OC)cc2)S(=O)(=O)c2ccc(F)c(C(=O)Nc3cc(C)ccc3C)c2)CC1 (configuration not stated)	-1.68% (inactive)	
COc1ccc(CNC(=O)c2cc3c(=O)[nH]c4ccc(C)cc4c3s2)c(OC)c1	-25.2% (inactive)	
COC(=O)c1ccc(-c2nc3cc(NC(C)=O)ccc3o2)cc1	-1.18% (inactive)	
Cc1ccc(NS(=O)(=O)c2ccc(F)cc2)nc1	-17% (inactive)	
CCC(=O)N1CCc2cc(CNC(=O)Nc3ccccc3Cl)ccc21	-8.04% (inactive)	
COc1cc(NC(=O)c2[nH]cnc2C(N)=O)cc(C(=O)Nc2cccc(C(F)(F)F)c2)c1		7.08 µM (active)
COc1ccc(-c2nc3sc(CCNC(=O)C(C)(C)C)c(C)n3n2)cc1	-8.78% (inactive)	
Cc1ccc(CNC(=O)CCc2c(C)nn(-c3ccc(N4CCCC4)nn3)c2C)cc1	-31.6% (inactive)	
COc1ccc(-c2nc(S(=O)(=O)c3ccccc3)c(N3CCCCC3)o2)cc1	-4.93% (inactive)	
O=C(Nc1cccc(-c2cccc(Cl)c2)c1)C1CCN(C2CCC2)CC1	-73.6% (inactive)	
Cc1nc2c(OCc3ccc(Cl)cc3)cccn2c1N(C)Cc1cccs1	-61.6% (inactive)	
CCCC(O)(CCC)C(=O)NN(C(=O)CCl)c1cccc(C)c1		20 µM (active)
CCC(=O)N1CCc2cc(S(=O)(=O)NC(C(=O)Nc3ccc(C(C)=O)cc3)C(C)C)ccc21 (configuration not stated)	-14.7% (inactive)	
O=C(Cc1ccc(Br)cc1)NCCN1CCOCC1	4.13% (inactive)	
Cc1ccc(C)c(CNC(=O)c2cc3ccccn3n2)c1	-13.7% (inactive)	
Cc1cc(C)c2sc(NC(=O)c3ccc(S(=O)(=O)N4CCCC4)cc3)nc2c1	-2.41% (inactive)	

Structure (SMILES)	activity change, negative = cytotoxicity	Potency
Cc1ccc(CN2CCC(CNC(=O)c3cnn(-c4ccc(C)cc4)c3C3CCN(C(=O)OC(C)(C)C)CC3)CC2)cc1	-71.7% (inactive)	
COCCn1c(SCC(=O)Nc2nc(C)cs2)nnc1C(C)C		11.2 µM (active)
CC(C)(C)c1ccc(C(=O)C[n+]2cccc3cc(Cl)ccc32)cc1	-92% (inactive)	
O=C(CC1NCCc2ccccc21)Nc1cccc(Cl)c1 (configuration not stated)	-10.5% (inactive)	
Cc1ccc(S(=O)(=O)N(CCCN(C)C)Cc2ccc3c(c2)OCO3)cc1	-7.76% (inactive)	
Cc1ccc(F)cc1NC(=O)CCSc1nc(-c2ccco2)cc(C(F)(F)F)n1	-14.5% (inactive)	
Cc1nc2c(OCc3cccc(Cl)c3)cccn2c1N(C)CC1CC1	-32.8% (inactive)	
COc1ccc(-c2nc3cnccn3c2NC2CCCCC2)cc1-c1cccc(Cl)c1		12.6 µM (active)
CN1CCN(/[N+]([O-])=N/Oc2ccc([N+](=O)[O-])cc2[N+](=O)[O-])CC1	-43.6% (inactive)	
N=c1n(CCc2ccccc2)c2ccccc2n1Cc1ccccc1F	3.66% (inactive)	
CC(=O)c1cc(CN2CCC(C(=O)Nc3cccc(-c4cscn4)c3)CC2)cs1	-31.8% (inactive)	
Cc1cc(C)c(NC(=O)Cn2c(SCC(=O)NCc3ccccc3)nc3ccccc32)c(C)c1	1.54% (inactive)	
COc1cc(SC#N)ccc1N=Cc1c(C)[nH]n(-c2ccc(C)cc2)c1=O		12.6 µM (active)
CCOc1ccc(C(=O)N2CCN(CCc3ccccn3)CC2)cc1	3.93% (inactive)	
CC1(C)CC(=O)c2cc(C(=O)NCc3ccccc3)c(=O)[nH]c2C1	-16.3% (inactive)	
CC1(C)Cc2ccccc2-c2c[nH]c(=O)n21	-4.31% (inactive)	
O=S(=O)(c1ccc(Cl)cc1)c1nc(-c2ccccc2F)oc1NCCN1CCOCC1	16.4% (inactive)	
COc1cc(/C=N/O)cc(Br)c1OS(=O)(=O)c1ccc(C)cc1		12.6 µM (active)
COc1cccc(-c2cc3nc(NCCOc4ccccc4Cl)n(C)c(=O)c3s2)c1	-25.5% (inactive)	
Fc1ccc(-c2csc(-c3ccc(C4SCCS4)cc3)n2)cc1F	-2.96% (inactive)	
CCN(CC)CCOc1ccc2c(c1)C(=NNC(=O)c1ccccn1)c1cc(OCCN(CC)CC)ccc1-2		15.8 µM (active)

Structure (SMILES)	activity change, negative = cytotoxicity	Potency
O=C(CSc1ccccc1)Nc1cc(Cl)ccc1Oc1ccccc1	-3.19% (inactive)	
Cc1ccc(S(=O)(=O)/N=C2\C=C(NS(=O)(=O)c3ccc(C)cc3)C(=O)c3ccccc32)cc1	-112% (inactive)	
OC(c1ccc(Cl)cc1)c1ncc(-c2ccc(Cl)cc2)[nH]1 (configuration not stated)		11.2 µM (active)
Cc1cccc2sc(N(CCCN(C)C)C(=O)CCS(=O)(=O)c3ccccc3)nc12		7.08 µM (active)
CCn1c(CC(=O)Nc2ccc(C)cc2)nnc1SCC(=O)Nc1nc(C)cs1	-0.792% (inactive)	
COCCNC(=O)c1ccc2c(c1)N(Cc1cccc(Cl)c1)C(=O)c1ccccc1S2(=O)=O	-23.1% (inactive)	
CCc1nc2c(OCc3ccc(Cl)cc3Cl)cccn2c1N(C)C(=O)C(C)C	-112% (inactive)	
Cc1ccc(CNC(=O)C2(C(F)(F)F)C/C(=C\CCO)CCCO2)o1 (configuration not stated)	-11.9% (inactive)	
NC(Cc1ccccc1)c1csc(Nc2cc(Oc3ccccc3)ncn2)n1 (configuration not stated)		31.6 µM (active)
NNC(=O)c1cnn(-c2ccccc2)c1C(F)(F)F	14.9% (inactive)	
CCOc1ccc(N(Cc2ccccc2)C(=O)c2nc(SCC)ncc2Cl)cc1	-60.2% (inactive)	
CCn1c2ccccc2c2nnc(SCC(=O)O)nc21	-10.9% (inactive)	
N#Cc1cc2[nH]c(=O)c(=O)[nH]c2cc1[N+](=O)[O-]	-56.5% (inactive)	
CCN(C(=O)Cn1c(=O)nc(-c2ccccc2)c2cc(Cl)ccc21)c1cccc(C)c1	6.33% (inactive)	
CCOc1ccc2nc(N3CCC(C(=O)Nc4cc(C)ccc4C)CC3)sc2c1	-20.6% (inactive)	
CCc1ccc(CN(Cc2ccco2)C(=O)c2ccccc2Cl)cc1	-52% (inactive)	
CCNC(=O)c1cnn(-c2ccccc2)c1-c1ccccc1	-1.48% (inactive)	
O=C(CN(Cc1ccccc1)C(=O)c1ccc2c(c1)OCCO2)NCc1ccc2c(c1)OCO2	59.1% (inactive)	
Cc1ccc(-c2nc(SCc3ccc(Br)cc3)n3[nH]c(=O)cc3n2)cc1		5.01 µM (active)
Cc1ccc(F)cc1S(=O)(=O)N1CCC(c2nc3ccccc3s2)CC1	-8.96% (inactive)	
